In all, about 18,000 sequences were measured (“TetR repression strength (sort-seq, GFP reporter)”: median about 0.23, highest 2% from about 0.68 on). For the sample, the highest values were picked, then their nearest neighbours and some sequences at random.

Sequence of TetR (class B, Tn10) (P04483 whole entry): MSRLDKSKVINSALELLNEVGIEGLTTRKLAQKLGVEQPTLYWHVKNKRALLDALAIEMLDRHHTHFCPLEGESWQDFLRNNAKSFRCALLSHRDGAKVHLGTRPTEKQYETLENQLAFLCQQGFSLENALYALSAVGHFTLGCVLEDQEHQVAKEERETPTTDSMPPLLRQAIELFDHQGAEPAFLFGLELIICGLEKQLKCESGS

For the test, the target named is TetR (class B, Tn10) (UniProt P04483). Put plainly: TetR repression strength (sort-seq, GFP reporter) (relative to tetO2 = 1); higher = stronger repression. The conditions noted are these: E. coli. In a few lines:
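In LB with 50 µg/mL chloramphenicol, E. coli SIG10-MAX holding a low-copy library with eight randomized operator positions between a constitutive promoter and sfGFP, plus constitutive TetR, grew for 5 h at 37 °C. FACS then sorted 10^6 cells into 13 fluorescence bins for Illumina sequencing of each bin. Repression strength equals the top bin index plus one less the read-weighted mean bin, normalized to the unaltered operator. Values from three independent transformations were averaged when reads were ≥30 in every replicate and the CV was ≤0.5.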
In turn, TCCCTATCAGTGGTAGAGA had a TetR repression strength of 1.01. The figure for TCCCCAGAAGTCGTTGAGA is 0.061; for TCCCTCGAAGTAGGGGAGA it is 0.154; for TCCCTCCTAGTGCGAGAGA it is 0.151. The figure for TCCCCCCCAGTGGATGAGA is 0.232; for TCCCAGGCAGTTGAAGAGA it is 0.182; for TCCCTTTCAGTTTCAGAGA it is 0.206. The figure for TCCCGGTAAGTATTCGAGA is 0.175; for TCCCTTTCAGTGATTGAGA it is 0.713; for TCCCATCTAGTGAGTGAGA it is 0.316. With TCCCTATGAGTGTGAGAGA, the TetR repression strength worked out at 0.252. The figure for TCCCCAGGAGTGGTAGAGA is 0.189; for TCCCTATGAGTACGAGAGA it is 0.291; for TCCCTGAGAGTCGTGGAGA it is 0.239. TCCCAGCGAGTGAGCGAGA: the TetR repression strength was 0.153. The figure for TCCCAGGGAGTACTCGAGA is 0.275; for TCCCAGGAAGTCAGGGAGA it is 0.235. TCCCTGTGAGTTCGGGAGA returned a TetR repression strength of 0.369. The figure for TCCCAGGAAGTGATTGAGA is 0.266; for TCCCTGCAAGTTTCGGAGA it is 0.0543; for TCCCGCCAAGTCCCGGAGA it is 1.1. Turning to TCCCGTCTAGTTCTAGAGA, the TetR repression strength was found to be 0.36. The figure for TCCCAGCTAGTGAGTGAGA is 0.716. The figure for TCCCGCGAAGTTGCTGAGA is 1.1; for TCCCGGGTAGTCAAGGAGA it is 0.296; for TCCCCCACAGTGGATGAGA it is 0.294. The figure for TCCCGGGCAGTTCAAGAGA is 0.417; for TCCCGTGCAGTCGTCGAGA it is 0.216. In turn, TCCCCATAAGTGATAGAGA had a TetR repression strength of 0.522. TCCCTCTAAGTAATAGAGA displayed a TetR repression strength of 0.472. TCCCCGGGAGTTAATGAGA returned a TetR repression strength of 0.517. The figure for TCCCCAAAAGTGGGGGAGA is 0.196; for TCCCAGTTAGTAATTGAGA it is 0.0467; for TCCCTATCAGTTACAGAGA it is 0.707.

In turn, TCCCTTTGAGTGATTGAGA showed a TetR repression strength of 0.263.

TCCCTGACAGTAGTAGAGA gave a TetR repression strength of 0.541. For the sequence TCCCGGGTAGTTCGGGAGA, the TetR repression strength turned out to be 0.723. The figure for TCCCGGAGAGTCGTTGAGA is 0.118. The figure for TCCCTAACAGTGGTAGAGA is 0.415. TCCCCCTTAGTTGTCGAGA returned a TetR repression strength of 0.307. The figure for TCCCTCAGAGTTCCAGAGA is 0.313; for TCCCACTGAGTCAGAGAGA it is 0.279. In turn, TCCCAGGGAGTTGACGAGA came in with a TetR repression strength of 0.0614. For TCCCAGGTAGTAATAGAGA, the TetR repression strength came out at 0.443. The figure for TCCCTATCAGTGACAGAGA is 0.863; for TCCCGGACAGTGCCAGAGA it is 0.402.

With TCCCTTGCAGTGACCGAGA, the TetR repression strength turned out to be 0.315. Sequence TCCCAACCAGTCCCGGAGA gave a TetR repression strength of 0.12.

Take TCCCGCCTAGTCACTGAGA: the TetR repression strength worked out at 0.682.

In turn, TCCCAATGAGTCAATGAGA showed a TetR repression strength of 0.207. The figure for TCCCGTTAAGTTCCTGAGA is 0.721. The figure for TCCCAAGGAGTAGGAGAGA is 0.119. Consider TCCCGATAAGTGGCCGAGA, for which the TetR repression strength turned out to be 0.171. The figure for TCCCCGTGAGTCTGAGAGA is 0.215; for TCCCCCGGAGTTTATGAGA it is 0.801; for TCCCTGATAGTCTTGGAGA it is 0.231. The figure for TCCCCACGAGTGGATGAGA is 0.382; for TCCCCTAGAGTCGATGAGA it is 0.271. On to TCCCTGTCAGTCACCGAGA, for which the TetR repression strength is 0.664. The figure for TCCCAGGGAGTAGCGGAGA is 0.159; for TCCCGTACAGTGGGGGAGA it is 0.145; for TCCCCAAGAGTAAATGAGA it is 0.368. On to TCCCTATCAGTGCTTGAGA, for which the TetR repression strength came out at 0.701.

As for TCCCTTTCAGTGATAGAGA, the TetR repression strength was 0.785. The figure for TCCCTTGGAGTAACAGAGA is 0; for TCCCTTGCAGTGATAGAGA it is 0.657; for TCCCTCGGAGTCTGTGAGA it is 0.215. The figure for TCCCCCACAGTGAGGGAGA is 0.311; for TCCCAATGAGTGATAGAGA it is 0.685; for TCCCTGTGAGTTTGGGAGA it is 0.424. The figure for TCCCAGAGAGTACTAGAGA is 0.336.

Regarding TCCCTGTCAGTGTCGGAGA, the TetR repression strength is 0.388. The figure for TCCCCCCCAGTCGATGAGA is 0.409; for TCCCGAGAAGTGCCTGAGA it is 0.178; for TCCCGCCGAGTAGGCGAGA it is 0.34. As to TCCCGTGGAGTGTTCGAGA, the TetR repression strength was 0.914.

As for TCCCATAGAGTATGGGAGA, the TetR repression strength came out at 0.0311.

In the case of TCCCATTTAGTCTGTGAGA, the TetR repression strength amounted to 0.192.

On to TCCCTCGTAGTGTTTGAGA, for which the TetR repression strength was 0.362. For TCCCTGTCAGTGATCGAGA, the TetR repression strength was 0.734. The figure for TCCCGGCTAGTAGCAGAGA is 0.0201; for TCCCGAGGAGTTAAGGAGA it is 0.295; for TCCCGACAAGTGCAGGAGA it is 0.684. The figure for TCCCCAGGAGTGGCTGAGA is 0.0764. The figure for TCCCGATAAGTGAGTGAGA is 0.375; for TCCCTGTAAGTTATAGAGA it is 0.375.

As to TCCCAGGCAGTCGGTGAGA, the TetR repression strength was determined as 0.213.

With TCCCTCGTAGTCTGAGAGA, the TetR repression strength is 1.03. With TCCCACGCAGTGGGGGAGA, the TetR repression strength is 0.188. As to TCCCAGAGAGTAGCAGAGA, the TetR repression strength was 0.294. Sequence TCCCATTGAGTCCTAGAGA had a TetR repression strength of 0.304. For TCCCAGGCAGTGCCGGAGA, the TetR repression strength stood at 0.748.

TCCCCGAAAGTGGTTGAGA had a TetR repression strength of 0.272.

Consider TCCCAGTCAGTTCAGGAGA, for which the TetR repression strength was 0.096. The figure for TCCCTCTCAGTGACAGAGA is 0.607.

For the sequence TCCCGAGAAGTGAAAGAGA, the TetR repression strength came out at 0.0859. The sequence TCCCTCCGAGTAGGTGAGA had a TetR repression strength of 0.222.

TCCCGACCAGTGACAGAGA came in with a TetR repression strength of 0.644.

As for TCCCCATAAGTGATTGAGA, the TetR repression strength was determined as 0.42. The figure for TCCCTAAAAGTGTAGGAGA is 0.131; for TCCCAGCGAGTAGACGAGA it is 1.03; for TCCCGGAGAGTATGCGAGA it is 0.159. TCCCGAGCAGTGATTGAGA: the TetR repression strength was 0.701. The figure for TCCCATGGAGTGTAAGAGA is 0.236.

Values taken from a collection of fitness landscapes (doi:10.1038/s41467-024-54723-y).
